Data as given in PubChem BioAssay AID1903 (Southern Research Specialized Biocontainment Screening …, 2009).
“And” between values parts separate entries of the source, which are not always exact repeats. Equal values may be shown once. The campaign covered roughly 310,000 compounds. About 1,200 (0.39%) were called active. The rule behind the calls is not given here. Only a sample is shown. Measured potencies and affinities stand elsewhere.

Each compound was assayed against Large T antigen (Simian virus 40) (UniProt P03070) (assay: SV40 large T antigen inhibitors, biochemical (AID 1903)). Conditions: SV40 large T antigen ATPase/helicase inhibition assay; at 20 µM; stronger effect = higher value.
Sequence of Large T antigen (Simian virus 40) (P03070 whole entry, looked up): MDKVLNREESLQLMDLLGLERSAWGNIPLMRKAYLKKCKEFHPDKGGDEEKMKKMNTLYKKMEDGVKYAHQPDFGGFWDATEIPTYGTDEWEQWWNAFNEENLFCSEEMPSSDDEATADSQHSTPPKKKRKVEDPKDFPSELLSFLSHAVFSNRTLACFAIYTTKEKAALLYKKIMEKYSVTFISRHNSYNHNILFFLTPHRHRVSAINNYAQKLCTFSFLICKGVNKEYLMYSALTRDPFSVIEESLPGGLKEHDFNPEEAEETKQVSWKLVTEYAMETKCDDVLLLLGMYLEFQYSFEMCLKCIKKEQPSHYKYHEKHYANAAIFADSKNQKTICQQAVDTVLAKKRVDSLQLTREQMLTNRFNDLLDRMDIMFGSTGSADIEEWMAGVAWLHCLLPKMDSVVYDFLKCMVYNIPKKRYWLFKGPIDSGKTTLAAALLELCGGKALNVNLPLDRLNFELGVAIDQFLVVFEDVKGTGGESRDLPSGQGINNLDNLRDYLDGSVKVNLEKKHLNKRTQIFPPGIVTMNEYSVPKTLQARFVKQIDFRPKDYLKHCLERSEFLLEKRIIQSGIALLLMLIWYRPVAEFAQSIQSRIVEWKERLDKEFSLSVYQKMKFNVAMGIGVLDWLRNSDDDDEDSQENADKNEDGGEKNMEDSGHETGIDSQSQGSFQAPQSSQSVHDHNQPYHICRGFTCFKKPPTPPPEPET

inhibition, inactive:
Cc1ccccc1NC(=S)NCc1ccccc1 7.25%
CCOC(=O)c1cccc(Nc2nc(-c3cccnc3)nc3ccccc23)c1 6.16%
COc1ccc(CNC(=O)CSc2nnc(C)c(=O)[nH]2)cc1 8.06%
O=C1CC(Nc2ccccc2)C(=O)N1c1ccc(N2CCOCC2)cc1 (stereo not drawn) 6.8%
O=C1CC(Nc2ccc(N3CCOCC3)cc2)C(=O)N1c1ccccc1 (stereo not drawn) 21.4%
S=c1[nH]nc(C2CCCCC2)n1/N=C/c1ccc(Br)cc1 0.57%
CCOc1cc(CNCCO)cc(Br)c1OCc1cccs1 10.3%
CCN(CC)S(=O)(=O)c1ccc(NC(=O)c2cnccn2)cc1 19.6%
CCN(C(=O)CN1CCN(c2ccccc2)CC1)c1c(N)n(Cc2ccccc2)c(=O)[nH]c1=O 14.1%
CCN(C(=O)CN1CCN(c2ccc(OC)cc2)CC1)c1c(N)n(Cc2ccccc2)c(=O)[nH]c1=O 21.5%
Cc1ccc(C(=O)N/C(=C\c2ccc3c(c2)OCO3)C(=O)Nc2ccc(C(=O)O)cc2)cc1 1.87%
COCCN(C(=O)COC(=O)c1cc2c(s1)CCCC2)c1c(N)n(Cc2ccccc2)c(=O)[nH]c1=O 4.52%
CCC1CCc2sc(C(=O)OCC(=O)N(CCOC)c3c(N)n(Cc4ccccc4)c(=O)[nH]c3=O)cc2C1 (stereo not drawn) 16.3%
CCN1/C(=C2/SC(=S)N(NC(C)=O)C2=O)Sc2ccccc21 0.32%
Cc1ccc(-n2cc(CNCC3CC(=O)N(C4CC4)C3)c(-c3cccc(C)c3)n2)cc1 (stereo not drawn) 4.43%
O/N=C/c1ccc2ccccc2c1 70.8%
CCOc1ccc(N=Cc2ccc3ccccc3c2)cc1 21.9%
COc1ccc(S(=O)(=O)N(C)c2ccc(OC(=O)C(C)Oc3ccc(F)cc3)cc2)cc1 (stereo not drawn) 13%
N/C(=N\N=C\c1ccc2c(c1)OCO2)c1nonc1N 7.74%
Cc1cc(=O)oc2c(CN(CC(C)C)CC(C)C)c(O)ccc12 15.8%
Cc1cc(=O)oc2c(CN3CCCC3)c(O)ccc12 4.61%
COc1ccc(CCN2C(=NC(=O)CC(C)C)SC3CS(=O)(=O)CC32)cc1 (stereo not drawn) 0.43%
COc1cccc(/C=N/NC(=O)c2cccs2)c1 -1.95%
COc1cc(/C=N/NC(=S)Nc2cccc(C(=O)O)c2)cc(OC)c1OC 5.01%
CCCOc1ccc(/C=N/NC(=O)c2nnn(-c3nonc3N)c2-c2cccs2)cc1OC 10.3%
COc1ccc(/C=N/NC(=O)c2nnn(-c3nonc3N)c2-c2cccs2)cc1OC 7.55%
COc1cc(/C=N/NC(=O)c2cccc([N+](=O)[O-])c2)cc(OC)c1O 20.1%
COc1cc(/C=N/NC(=O)c2cccs2)ccc1OCc1ccccc1 -0.01%
O=C(CNC(=O)c1cccc(F)c1)N/N=C/c1cccc([N+](=O)[O-])c1 16.8%
COc1ccc(/C=N/NC(=S)Nc2cccc(C(=O)O)c2)cc1OC 19.3%
COc1cc(OC)c(C(=O)NCC2CCCO2)cc1OC (stereo not drawn) -5.36%
CS(=O)(=O)N1CCCC(C(=O)Nc2ccccc2F)C1 (stereo not drawn) 1.68%
O=C(O)c1cccc(NC(=O)c2ccccc2NC(=O)c2ccccc2F)c1 9%
Cc1ccc(NC(=O)CN(C)CC(=O)Nc2ccccc2C#N)cc1 8.84%
CC(Oc1ccc(Br)cc1)C(=O)O/N=C(\N)c1ccncc1 (stereo not drawn) 2.31%
COc1cccc(C(=O)C2CCCN(Cc3cn(C)nc3-c3ccccc3)C2)c1 (stereo not drawn) -3.2%
COc1cc2[nH]c(-c3cccc(F)c3)cc(=O)c2cc1OC 16.1%
CN(CC(=O)Nc1ccc(S(N)(=O)=O)cc1)Cc1ccccc1F 4.84%
COc1ccc(/C=N/NC(=O)c2cnccn2)cc1O 26.2%
COc1ccc(/C=N/NC(=O)c2cccc([N+](=O)[O-])c2)cc1OC 22.1%
COc1cc(/C=N/NC(=O)c2ccccc2O)ccc1OCC(=O)Nc1ccccc1 13.3%
COc1cc(/C=N\NC(=O)C2COc3ccccc3O2)cc(OC)c1O (stereo not drawn) 37.5%
O=C(CC1SC(=O)NC1=O)Oc1ccc(/C=N/NC(=O)c2ccccc2O)cc1 (stereo not drawn) 48.3%
COc1ccc(/C=N/NC(=O)c2cccc([N+](=O)[O-])c2)cc1O 29.7%
COc1ccc(/C=N/NC(=O)C2COc3ccccc3O2)cc1OC (stereo not drawn) -1.14%
COc1cc(/C=N/NC(=O)c2cnccn2)cc(OC)c1OC -1.61%
N#CCc1c(C#N)c(N)nc(N2CCOCC2)c1C#N 5.53%
CN(Cc1ccccc1)S(=O)(=O)c1ccc(NC(=O)c2ccccc2C(=O)O)cc1 4.64%
Cc1ccc(Cn2cnc3sc4c(c3c2=O)CCC4)c(C)c1 9.2%
O=C(N/N=C\C=C\c1ccc2c(c1)OCO2)C1COc2cc3ccccc3cc2O1 (stereo not drawn) 7.25%
COc1ccc(C(=O)Nc2cc(C)on2)cc1OC 4.7%
O=C(O)c1sccc1Oc1ccc(NS(=O)(=O)c2ccccc2)cc1 9.58%
O=C(OCc1nc2ccccc2[n+]([O-])c1C(=O)c1ccccc1)c1cccs1 8.13%
COc1cc(/C=N/NC(=O)c2cc[n+]([O-])cc2)ccc1O 27.9%
CCOc1ccc(/C=N/N(C)c2ccccc2)cc1OC 3.32%
COc1cc(/C=N/NC(=O)c2cc(C3CC3)[nH]n2)cc(OC)c1OC 8.67%
COc1cc(/C=N/N(c2ccccc2)c2ccccc2)ccc1O 18.7%
COc1ccc(/C=N/NC(=O)c2cc(C3CC3)[nH]n2)cc1OC 11.7%
COc1cc(/C=N/NC(=O)c2c(-c3ccccc3)noc2C)cc(OC)c1OC 0.27%
COc1cc(C(=O)N/N=C/c2ccc(OC(=O)c3ccccc3)c(OC)c2)ccc1O 23.2%
CCOc1cc(/C=N/NC(=O)c2c(-c3ccccc3)noc2C)ccc1O 34.1%
Cc1c(NS(=O)(=O)c2ccc(Br)s2)c(=O)n(-c2ccccc2)n1C 3.2%
O=C(NCCc1ccco1)c1cc(COc2cccc(C(F)(F)F)c2)on1 29.7%
CCc1ccc(CN2CCC(n3nccc3NC(=O)Cc3ccccc3)CC2)o1 13.5%
Cc1ccc(N(CC(=O)N/N=C/c2cccc(Br)c2)S(C)(=O)=O)cc1 9.07%
CC(C)(C)c1cc(C(=O)N/N=C/c2ccc(F)cc2)n(-c2ccccc2)n1 -0.35%
Cc1ccc(/C=N/NC(=O)c2nc3nc(C)cc(C)n3n2)cc1 22.5%
CC(C)(C)c1cc(C(=O)N/N=C/c2ccccc2O)n(-c2ccccc2)n1 19.8%
CCOc1cc(/C=N\NC(=O)c2c(C)nc3ccccn23)ccc1O 35%
Cc1cc(C)n2nc(C(=O)N/N=C/c3ccc(Cl)cc3)nc2n1 6.6%
COc1cc(/C=N/NC(=O)c2cccc(C(=O)N/N=C/c3ccc(O)c(OC)c3)n2)ccc1O -2.1%
COc1cc(/C=N/NC(=O)c2cc3ccccc3[nH]2)ccc1O 27.5%
COc1ccc(OC)c(/C=N\NC(=O)c2c(C)nc3cc(C)ccn23)c1 11.2%
COc1ccc(S(=O)(=O)N2CCCC(C(=O)NCCC(C)C)C2)cc1 (stereo not drawn) 5.62%
Cc1cccc(NC(=O)c2cc(-c3cc(C)c(C)cc3O)n[nH]2)c1 4.66%
CCOC(=O)Cc1c(C)nc(SC)[nH]c1=O 1.67%
Cc1nn(C)c(Oc2ccccc2)c1CCNC(=O)CCl -0.24%
COc1cccc(OC)c1C(=O)Nc1ccc(S(=O)(=O)Nc2cc(C)nc(C)n2)cc1 20.7%
COc1ccc(N(CC(=O)NCc2ccncc2)S(=O)(=O)c2ccccc2[N+](=O)[O-])c(OC)c1 2.38%
COc1cc(/C=N/NC(=O)c2ccc3nc[nH]c3c2)cc(OC)c1OC 8.71%
COc1ccc(/C=N/NC(=O)c2ccc3nc[nH]c3c2)cc1OC 3.44%
COCCSc1nc2c(c(=O)[nH]c(=O)n2C)n1CCCc1ccccc1 3.03%
Cc1noc(C)c1COC(=O)c1cccnc1SCC(=O)Nc1ccc2c(c1)OCO2 2.06%
Cc1ccccc1Cn1cnc2c(NS(C)(=O)=O)c(C)c(C)cc21 0.14%
NC(N)=N/N=C/c1c(Cl)cccc1Cl 21.2% and 9.2%
Cc1c(Cl)cccc1N=C(N)N=C(N)N 13.8%
COc1ccc(OC)c(N=C2C(=O)Nc3ccccc32)c1 4.71%
Cc1ccsc1/C=N/N=C1\C(=O)Nc2ccccc21 -4.81%
COc1ccc(O)c(/C=N/N=C2/C(=O)Nc3ccccc32)c1 12.5%
COc1cc(/C=N/N=C(/C(=O)c2ccccc2)c2ccccc2)cc(OC)c1O 15.6%
O=C1Nc2ccccc2/C1=N/N=C/c1cccc(O)c1 13.2%
COc1cc(/C=N/N=C2/NC(=O)C(c3ccccc3)S2)ccc1O (stereo not drawn) 30.9%
COC(=O)c1ccc(S(=O)(=O)N2C3CCC2CC(NC(=O)C2CC2)C3)cc1 (stereo not drawn) -2.31%
